Shown are actives, neighbours in structure and some others; about 3.1% of the full set was active somewhere.
LGR2 antag = inhibitors of bursicon-induced LGR2 CRE-luciferase signal, primary screen, cell-based, HEK293, CRE-luciferase reporter, bursicon stimulation; Drosophila bursicon receptor LGR2 (rickets); bursicon-stimulated, 4 h; inhibition, % at 9.99 µM; 380,000 tested, 0.35% active; AID 720647, 2013;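 active means drop in luminescence signal, shown as inhibition above about 50% in the replicate tests, limit read from the data, passing the limit was not always enough; inconclusive means probably only some replicates passing the limit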;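 further: agonist challenge used bursicon conditioned medium at about half maximal strength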
TROY NFkB inh = inhibitors of TROY-driven NF-kB signaling, primary screen, Q293 LMP1-TROYcd cells, NF-kB luciferase, uHTS; Q293 LMP1-TROYcd NF-kB luciferase reporter, 4 h; inhibition, % at 10 µM; 360,000 tested, 0.98% active;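 active means compounds whose plate-normalised and pattern-corrected inhibition of the luciferase reporter signal at the single screening dose is 50% or more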
TWEAK Fn14 block = inhibitors of TWEAK-Fn14 signaling, primary screen, luciferase reporter cells, uHTS; AID 1159606, 2016; TWEAK-stimulated Fn14 reporter cells, luciferase luminescence, 8 h; 360,000 tested, 2% active; inhibition, % at 10 µM; in the data active means inhibition above about 50%
EWS-Fli block = EWS/Fli-driven NR0B1 reporter inhibitors, primary screen, A673 cells, NR0B1 luciferase, luminescence, MLPCN library | viability-normalised | inhibition, % at 12.6 µM | 350,000 tested, 0.67% active | AID 651661, 2012;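 active means mean inhibition of at least 50% after viability correction, with every replicate also passing that limit; inconclusive means mean reaches 50% but only one of two replicates passes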;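 further: firefly luciferase signal divided by Alamar Blue viability fluorescence both relative to DMSO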
LMP1 NFkB inh = EBV LMP1-driven NF-kappaB luciferase reporter inhibitors, primary screen, cell-based, luminescence, single point; LMP1-induced NF-kappaB luciferase reporter cells; inhibition, % at 12.5 µM; 350,000 tested, 0.69% active; AID 504558, 2011; in the data active means inhibition above about 41%; inconclusive means no clear call, values can overlap the other calls;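 further: 0% = neutral control wells and 100% = reference inhibitor control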
PAX8 inh HTS = inhibitors of PAX8-driven TPO luciferase reporter, primary screen, RMG-I cells, single concentration. inhibition, % at 12.6 µM. 360,000 tested, 1.2% active. AID 652154, 2013. SteadyGlo, 24 h;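 active means mean replicate inhibition at least 60% with every replicate also reaching 60%; inconclusive means only one of the two criteria is met; inactive means mean below 60% and not all replicates reaching 60%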;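 further: luciferase light reporting Pax8 driven TPO promoter activity; plate controls were median of neutral control wells for no effect and mitoxantrone controls for full effect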
Starred values were filed as active, the others as inactive.

Screening C[C@@H]1CCCCO[C@H](CN(C)C(=O)Nc2ccc(C(F)(F)F)cc2)[C@H](C)CN([C@@H](C)CO)C(=O)c2cc(NS(=O)(=O)c3ccc(Cl)cc3)ccc2O1 returned LGR2 antag 6, EWS-Fli block 0 and PAX8 inh HTS 89*.
`CCOC(=O)c1c(SCCN2CCCC2)n(-c2ccccc2)c(=S)n(-c2ccccc2)c1=O` gave LGR2 antag -33, TROY NFkB inh 4, TWEAK Fn14 block -7, EWS-Fli block 61*, LMP1 NFkB inh 8 and PAX8 inh HTS 59.
Screening COc1ccc2c(c1)c(C(C)=O)c(C)n2CCc1ccccc1 returned LGR2 antag 11, TROY NFkB inh 27, TWEAK Fn14 block 69*, EWS-Fli block 6, LMP1 NFkB inh 26 and PAX8 inh HTS -4.
Screening COCC(=O)N1C[C@@H](C)[C@H](OC)CN(C)C(=O)c2cc(NC(=O)c3ccc(F)cc3)ccc2OC[C@H]1C returned LGR2 antag -4 and EWS-Fli block -4.
`CCN(CC)c1cc(C)c2cc(NC(=O)c3cccs3)ccc2n1` gave LGR2 antag -22, TROY NFkB inh -29, TWEAK Fn14 block -45, EWS-Fli block -18, LMP1 NFkB inh 3 and PAX8 inh HTS -13.
CCCNC(=O)N1C[C@@H](C)[C@H](OC)CN(C)C(=O)c2cc(NC(=O)C3CCC3)ccc2OC[C@@H]1C was read as LGR2 antag 12 and EWS-Fli block -10.
`Cc1cccc(NS(=O)(=O)c2ccc3[nH]c(=O)cc(C(=O)OC(C)C(=O)Nc4ccc([N+](=O)[O-])cc4)c3c2)c1` (stereo unspecified) gave LGR2 antag -9, TROY NFkB inh 51*, TWEAK Fn14 block -8, EWS-Fli block -3, LMP1 NFkB inh -5 and PAX8 inh HTS 20.
For O=C(CC1C[C@H](C(=O)N2CCCCC2)[C@@]2(CCc3ccccc3)c3[nH]c4ccccc4c3CCN2C1=O)NCc1cccc(C(F)(F)F)c1 (stereo partly specified) the results were LGR2 antag 19, TROY NFkB inh 18, TWEAK Fn14 block 49, EWS-Fli block 0, LMP1 NFkB inh 3 and PAX8 inh HTS -18.
`CC(=O)OCCNc1cc(SC(C)C)c2nonc2c1[N+](=O)[O-]` gave LGR2 antag 2, TROY NFkB inh 9, TWEAK Fn14 block 20, EWS-Fli block 2, LMP1 NFkB inh 5 and PAX8 inh HTS -12.
Cc1ccc(-c2nnc(SCC(=O)N/N=C/c3ccccc3C(=O)O)n2-c2ccc(C)cc2)cc1 was read as LGR2 antag -25, TROY NFkB inh 0, TWEAK Fn14 block 92*, EWS-Fli block 8, LMP1 NFkB inh -2 and PAX8 inh HTS 5.
For O=S(=O)(Nc1ccc(O)c2ccccc12)c1ccc(F)cc1 the results were LGR2 antag 7, TROY NFkB inh 31, TWEAK Fn14 block 28, EWS-Fli block -20, LMP1 NFkB inh 6 and PAX8 inh HTS 26.
COc1ccc(CN(C)C[C@H]2OCCCC[C@H](C)Oc3ccc(NS(=O)(=O)c4ccc(Cl)cc4)cc3C(=O)N([C@H](C)CO)C[C@H]2C)cc1 was read as LGR2 antag 8, EWS-Fli block 12 and PAX8 inh HTS 65*.
O=C(NCc1ccc(OC(F)(F)F)cc1)C1CC(c2c(Cl)cccc2Cl)=NO1 (stereo unspecified) was read as LGR2 antag -20, TROY NFkB inh -4, TWEAK Fn14 block -4, EWS-Fli block -9, LMP1 NFkB inh 41* and PAX8 inh HTS -12.
For CC(=O)Nc1ccc(NC2=Nc3ccccc3N3C2=Nc2c(c(C)nn2-c2ccccc2)C3c2ccccc2)cc1 (stereo unspecified) the results were LGR2 antag 2, TROY NFkB inh 27, TWEAK Fn14 block 96*, LMP1 NFkB inh inconclusive and PAX8 inh HTS -5.
Screening C[C@@H]1CN([C@H](C)CO)C(=O)c2cc(NS(=O)(=O)c3ccc(Cl)cc3)ccc2O[C@@H]1CN(C)S(C)(=O)=O returned LGR2 antag -8 and EWS-Fli block -2.
Screening COc1cc(Cn2c3ccc(NC(=O)CCc4ccccc4)cc3c(=O)n2C)ccc1F returned LGR2 antag 1, TROY NFkB inh 13, TWEAK Fn14 block -4, EWS-Fli block 54* and PAX8 inh HTS 38.
For Cc1ccc(C(=O)c2ccccc2C(=O)OCC(=O)Nc2ccc(SC(F)F)cc2)cc1 the results were LGR2 antag 3, TROY NFkB inh 22, TWEAK Fn14 block 53*, EWS-Fli block 4, LMP1 NFkB inh 3 and PAX8 inh HTS 4.

Bioassay records deposited in PubChem BioAssay by several laboratories.
